Source: PubChem BioAssay (NCI)
The panel holds about 79,000 compounds, 15% with a hit somewhere; the sample as a whole holds those more often. Cut-off read from the data, not from the text of the source: active = growth inhibition above about 70%; inactive = the rest.

What was measured:
[1] = NCI Yeast Anticancer Drug Screen. Data for the rad50 strain (AID 155);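 note: 0% = growth of vehicle-only cultures of the same strain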; settings: S. cerevisiae rad50 strain growth inhibition; at 50.0 µM; stronger effect = higher value
Summary of the method: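 Compounds were tested on a yeast strain with an engineered DNA damage repair alteration; the reported value is growth inhibition normalised to vehicle treatment.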

[2] = NCI Yeast Anticancer Drug Screen. Data for the mec2-1 strain (AID 157); settings: S. cerevisiae mec2-1 strain, at 50.0 µM, stronger effect = higher value
Summary of the method: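 Yeast mec2-1 mutant treated with compound. Readout: growth inhibition vs vehicle controls.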

[3] = NCI Yeast Anticancer Drug Screen. Data for the sgs1 mgt1 strain (AID 161);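 note: 0% = growth of cultures given vehicle only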; settings: S. cerevisiae sgs1 mgt1 strain, at 50.0 µM, stronger effect = higher value
Summary of the method: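 Test agents were incubated with a DNA-repair-mutant yeast strain. Growth was then read and compared against vehicle-treated controls.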

[4] = NCI Yeast Anticancer Drug Screen. Data for the cln2 rad14 strain (AID 165);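 note: 0% = growth equal to vehicle treated cultures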; settings: S. cerevisiae cln2 rad14 strain, at 50.0 µM, stronger effect = higher value
Summary of the method: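 cln2 rad14 yeast strain; compound exposure; growth inhibition read vs vehicle controls.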

[5] = NCI Yeast Anticancer Drug Screen. Data for the bub3 strain (AID 167); settings: S. cerevisiae bub3 mutant strain, at 50.0 µM, stronger effect = higher value
Summary of the method: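 Growth of a checkpoint-deficient yeast mutant is measured after compound exposure. Values represent inhibition relative to vehicle.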

[6] = NCI Yeast Anticancer Drug Screen. Data for the mlh1 rad18 strain (AID 175); settings: S. cerevisiae mlh1 rad18 strain growth inhibition; at 50.0 µM; stronger effect = higher value
Summary of the method: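 Yeast w/ defined DNA-repair lesions; compound exposure; growth vs vehicle controls → % inhibition.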

Measured: growth inhibition

Cc1nc2sccc2c(=O)n1C
inactive: [1] -4.5% | [2] -3.6% | [3] -0.9% | [4] -4.1% | [5] 0.2% | [6] -4.35%

COc1ccc2ccccc2c1C=O
inactive: [1] 33.5% | [2] 23% | [3] 40.1% | [4] -16.2% | [5] 5.45% | [6] 47.8%

OCC1OC(c2scc3c(=S)nc[nH]c23)C(O)C1O (configuration not stated)
inactive: [1] -5.9% | [2] -13.7% | [3] -9.45% | [4] 19.6% | [5] 12.6% | [6] -11.2%

COC(=O)/C(=C/c1ccc(OC)cc1)C(C(=O)O)=C1CCCCC1
inactive: [1] 20.2% | [2] 9.95% | [3] 7.35% | [4] 9.75% | [5] 2.25% | [6] -8.9%

COc1ccc(C(O)C(c2ccc(OCc3ccccc3)cc2)c2ccc(OCc3ccccc3)cc2)cc1 (configuration not stated)
inactive: [1] 1.05% | [2] -27.9% | [3] -5.15% | [4] -4.25% | [5] -29.2% | [6] -22.4%

CC1(C(O)(c2ccccc2)c2ccccc2)CC1(c1ccccc1)c1ccccc1 (configuration not stated)
inactive: [1] -21.4% | [2] -2.4% | [3] -10.9% | [4] -8.05% | [5] 1.3% | [6] -2.3%

C(=C/c1ccc(-c2ccccc2)cc1)/C=C/c1ccc(-c2ccccc2)cc1
inactive: [1] 3.3% | [2] 4% | [3] -0.2% | [4] -29.2% | [5] 6.95% | [6] 17.9%

CCc1cccc(C)c1NC(=O)C(=O)CC(=O)CCCO
inactive: [1] -37.6% | [2] 21.7% | [3] 27.6% | [4] -27.9% | [5] 0.05% | [6] 25.4%

CCCCCCC(N)(CCCCCC)C(=O)Nn1c(C)ccc1C
inactive: [1] 45% | [2] 13.1% | [3] 9.8% | [4] -20.6% | [5] 4.25% | [6] 31.2%

NC(=O)NN1CC(=O)N(c2ccccc2)CC1=O
inactive: [1] 7.75% | [2] 8.2% | [3] 6.8% | [4] -18.1% | [5] 14.2% | [6] 28.6%

C=CCNCC(O)C(F)(F)C(F)(F)C(F)(F)C(F)(F)C(F)(F)C(F)(F)F (configuration not stated)
inactive: [1] 22.5% | [2] 28.9% | [3] 32.1% | [4] -6.9% | [5] 7.55% | [6] 27.6%

C[N+](C)(CCCn1ccnc1[N+](=O)[O-])CCCn1ccnc1[N+](=O)[O-]
inactive: [1] -15.3% | [2] -6% | [3] 14.8% | [4] 3.55% | [5] -14.8% | [6] 4.8%

O=C(O)c1ccccc1/C=N/NC1=NCCCCN1
inactive: [1] -46.8% | [2] -23.4% | [3] -29.4% | [4] -9.65% | [5] -7.55% | [6] -33.1%

OCC(I)CO
inactive: [1] 15.8% | [2] 3.45% | [3] 16.9% | [4] 1.45% | [5] 1.7% | [6] 16.6%

O=NN(Cc1ccccc1)c1ccc(OCc2ccccc2)c(NC(=O)CCC2OCCO2)c1
inactive: [1] 6.95% | [2] 4.25% | [3] 30.4% | [4] 7.05% | [5] 39.9% | [6] 9.5%

COc1ccc(N=NN(C(C)=O)c2ccccc2)cc1
inactive: [1] 2.85% | [2] 10.2% | [3] 35.5% | [4] -5.75% | [5] -1% | [6] 19.1%

CC(=O)Oc1cc(C(C)C)ccc1C
inactive: [1] 26.7% | [2] -3.75% | [3] 18.1% | [4] -1.4% | [5] 0% | [6] 15.4%

CCCCCC/C=C\CCCCCCCCCc1cccc(OC)c1O
inactive: [1] 18.4% | [2] 6.65% | [3] -4.3% | [4] 14.5% | [5] 7.8% | [6] 11.7%

CC(=O)OCC1=COC(OC(=O)CC(C)(C)OC(C)=O)C2C1=CC(OC(=O)CC(C)C)[C@@]21CO1 (some centres not stated)
inactive: [1] 14.4% | [2] 16.4% | [3] 3.6% | [4] 6.3% | [5] 6.75% | [6] 9.95%

CC/C(C=O)=C\NC(=O)Nc1ccccc1
inactive: [1] 9.35% | [2] -21.6% | [3] 0.8% | [4] -22.9% | [5] -26.6% | [6] 1.1%

CC1(CO)COC(c2ccccc2)=N1 (configuration not stated)
inactive: [1] 4.65% | [2] 2.85% | [3] 4.55% | [4] -8.9% | [5] -1.3% | [6] 0.75%

O=S(O)CCCSSSCCCS(=O)O
inactive: [1] 26.1% | [2] 20.9% | [3] 45.5% | [4] 37% | [5] 20% | [6] 38.6%

CCCCOC(=O)C1=NNC(=O)C1
inactive: [1] -17.6% | [2] -17.9% | [3] -11.9% | [4] -10.1% | [5] -12.3% | [6] -11.9%

[N-]=[N+]=Nc1cc(=O)n(-c2ccccc2)c(=O)n1-c1ccccc1
inactive: [1] 9.5% | [2] 8.75% | [3] 13.3% | [4] 21.6% | [5] 10.3% | [6] 32.2%

C/C=C\C=N\NC(=O)C(=O)N/N=C/C=C\C
inactive: [1] 0.9% | [2] -17.1% | [3] -7.55% | [4] -56.5% | [5] -8.5% | [6] -0.75%

O=c1ccn(C2OC(CF)C(O)C2O)c(=O)[nH]1 (configuration not stated)
inactive: [1] 1.8% | [2] -2.85% | [3] -1.4% | [4] 9.05% | [5] 0.7% | [6] -9.9%

Nc1c(F)c(F)cc(F)c1[N+](=O)[O-]
inactive: [1] 2.6% | [2] -2.7% | [3] 2.55% | [4] 7.6% | [5] 9.6% | [6] 4.35%

Cc1cccc(Cl)c1OCC(=O)Nc1ccccc1
inactive: [1] 20.9% | [2] 10.1% | [3] 20.8% | [4] 0.8% | [5] 58.6% | [6] -3.65%

S=C(S)N(Cc1ccccc1)Cc1ccccc1
inactive: [1] 33.4% | [2] -3% | [3] 27.2% | [4] -0.7% | [5] 6.6% | [6] 36.5%

CCCCNc1nc(SC)nc2nc[nH]c12
inactive: [1] -9.35% | [2] -9.65% | [3] -41.1% | [4] -21.2% | [5] -26.4% | [6] -3.9%

COc1ccc(C2COc3cc4c(cc3C2)OCO4)cc1 (configuration not stated)
inactive: [1] -22.4% | [2] -26.1% | [3] -20.6% | [4] -2.3% | [5] 20.1% | [6] 4.9%

CCOc1ccc(/C=C/c2ccc(OCC)cc2)cc1
inactive: [1] -4.65% | [2] -16.4% | [3] -8.9% | [4] -1.5% | [5] 8.55% | [6] -24.3%

C/C(=C\c1ccccc1)C(=O)c1c(C)cc(C)cc1C
inactive: [1] 26.9% | [2] -2.9% | [3] 11.1% | [4] -0.2% | [5] -5.45% | [6] -11.8%

CCOC(=O)CNCc1cccc(C)c1
inactive: [1] -1.45% | [2] -10.2% | [3] -19.1% | [4] -82.8% | [5] 0.6% | [6] 1.95%

Cc1nc(-c2cc3c(ccc4ccccc43)oc2=O)cs1
inactive: [1] 21.5% | [2] -8.85% | [3] -4.45% | [4] 25.8% | [5] -4.4% | [6] -21.5%

Cc1cccc(C)c1NC(=O)C(Cl)Cl
inactive: [1] -2.9% | [2] -0.6% | [3] -3.9% | [4] 5.05% | [5] -12% | [6] -0.15%

O=C(O)C1(c2ccccc2)CC1
inactive: [1] 8.5% | [2] -7% | [3] 13.1% | [4] 2.45% | [5] 15.9% | [6] 7.85%

CC(O)CN1CCN(CN(CC(C)O)CC(C)O)CC1 (configuration not stated)
inactive: [1] 0.55% | [2] 7.25% | [3] 10.7% | [4] -2.65% | [5] 9% | [6] -16.4%

CC(OS(C)(=O)=O)C(C)OS(C)(=O)=O (configuration not stated)
inactive: [1] 2.4% | [2] -9.35% | [3] -11.7% | [4] -10.4% | [5] 0.95% | [6] -19.6%

O=C(CSSCC(=O)Nc1ccccc1O)Nc1ccccc1O
inactive: [1] -11.2% | [2] -8.15% | [3] -11.7% | [4] -24.1% | [5] 27.2% | [6] -4.85%

CCC(=O)Nc1ccc(C)cc1C
inactive: [1] 23.7% | [2] 12.9% | [3] 9.8% | [4] 13.7% | [5] 2.6% | [6] 3.45%

Cc1cc2c(=O)cc(-c3ccccc3)oc2c(C(=O)O)c1C
inactive: [1] -12.7% | [2] -8.55% | [3] 14.8% | [4] -19.7% | [5] -4.65% | [6] -10.4%
